Only some compounds are listed: those with a hit (about 6.3% of all), similar ones and a draw of the others.
VP16 counter – Gal4-VP16 reporter inhibition counter-screen; Potency, µM (series often up to 53.6 µM), without a hit: top-dose activity, negative = inhibition, actives largely listed as inhibitors; 310,000 compounds, 3.5% hits; Drosophila S2 Gal4-VP16 UAS-luciferase, luminescence, 20 h;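 note: Gal4-VP16 expression switched on by copper sulfate through the metallothionein promoter; % is set by controls: 0 for no effect and ±100 for the full control effect; nearly all actives have a fitted effect of over 50% in size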
HepG2 tox-1 – HepG2 cytotoxicity, counter-screen for TGF-b inhibitors; HepG2 CAGA-GFP viability, ATP luminescence, 18 h; Potency, µM (highest dose often 46.1 µM), without a hit: top-dose activity change, negative = cytotoxicity, actives largely listed as cytotoxic; 410,000 compounds, 0.76% hits; AID 588856
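HepG2 CAGA-GFP cells (1000/well, DMEM with 1% FBS) received compound, then TGF-beta at 500 pg/mL final, and were incubated 18 hours at 37 degrees C. Viability was read by CellTiter-Glo luminescence. Media-only wells were set as complete cell-killing and DMSO as no toxicity.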
TGFb inhibitor – inhibitors of TGF-b signaling. Potency, µM (titrated, usually from 46.1 µM), for inactives: at the top dose activity, negative = inhibition, most hits filed as inhibitors. HepG2 CAGA-GFP TGF-b/SMAD3 reporter, GFP fluorescence, 18 h; TGF-beta stimulated, 500 pg/mL final. 410,000 compounds, 1.2% hits. AID 588855; note: % is set by controls: 0 for no effect and ±100 for the full control effect; nearly all actives have a fitted effect of over 65% in size
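Inhibition was scored as loss of TGF-beta-induced (500 pg/mL final, 18 hours, 37 degrees C) GFP in HEPG2 cells carrying a CAGA-GFP reporter, in DMEM with 1% FBS. Well GFP was summed per cell; Activity was normalised to unstimulated and stimulated DMSO wells, then concentration-response fitting.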
S2 tox – reduces viability in counter-screen for ATXN expression inhibitors; S2 cells (HEK-293 line with an ATXN2-luciferase reporter) viability, CellTiter-Fluor protease fluorescence, 24 h; Potency, µM (top dose mostly 56.7 µM), usual class: cytotoxic; 400,000 compounds, 0.49% hits; AID 651635; note: nearly all actives have a fitted effect of over 40% in size
ATXN2 expr inh – inhibitors of ATXN2 expression; Potency, µM (highest dose often 57 µM), for inactives: at the highest dose activity change, negative = inhibition, usual class: inhibitors; 360,000 compounds, 0.72% hits; HEK-293 ATXN2-luciferase reporter, luminescence, 24 h; note: % is set by controls: 0 for no effect and ±100 for the full control effect; nearly all actives have a fitted effect of over 55% in size
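qHTS (up to 57 uM final) was run with 24 h compound exposure of reporter cells at 37 °C. Each well was multiplexed: SteadyGlo luminescence measured ATXN2-luciferase expression after a fluorogenic Gly-Phe-AFC viability readout (25 uM final).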
RORgamma inh – ROR gamma (mouse) transcription inhibition; P51450; Drosophila S2 Gal4-RORgamma UAS-luciferase reporter, 20 h; Potency, µM (series often up to 53.6 µM), for inactives: at the highest dose activity change, negative = inhibition, actives largely listed as inhibitors; 310,000 compounds, 5.4% hits; note: % is set by controls: 0 for no effect and ±100 for the full control effect; nearly all actives have a fitted effect of over 60% in size
Target sequence (P51450 whole entry, looked up, the tested form may be a part): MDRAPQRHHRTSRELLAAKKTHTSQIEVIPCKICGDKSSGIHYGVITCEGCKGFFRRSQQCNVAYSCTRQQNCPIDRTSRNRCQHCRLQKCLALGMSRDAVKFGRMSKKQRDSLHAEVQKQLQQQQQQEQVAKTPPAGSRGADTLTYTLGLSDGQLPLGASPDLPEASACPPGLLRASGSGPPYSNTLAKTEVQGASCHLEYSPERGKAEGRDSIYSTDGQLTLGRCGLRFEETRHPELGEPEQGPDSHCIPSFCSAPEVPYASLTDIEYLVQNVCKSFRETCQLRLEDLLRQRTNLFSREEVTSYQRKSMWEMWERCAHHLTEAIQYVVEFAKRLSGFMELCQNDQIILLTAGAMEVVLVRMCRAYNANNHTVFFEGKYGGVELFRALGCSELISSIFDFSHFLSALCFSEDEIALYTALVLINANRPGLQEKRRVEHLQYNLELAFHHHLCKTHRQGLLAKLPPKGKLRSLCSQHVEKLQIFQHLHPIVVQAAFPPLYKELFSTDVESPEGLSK
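A Gal4/UAS one-hybrid system in insect cells: metallothionein-promoter Gal4–ROR gamma fusion plus Photinus luciferase reporter. Copper sulfate 700 uM final, 20 hr ambient incubation, luminescent detection after 10 min with reagent.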
TGFb CAGA inh – TGF-b pathway inhibition, cherry-pick retest; shares compounds with TGFb inhibitor; HepG2 CAGA-GFP TGF-b reporter, GFP fluorescence, 18 h; cells stimulated with TGF-beta, 500 pg/mL; Potency, µM (series often up to 46.1 µM), inactives show top-dose activity, negative = inhibition, actives largely listed as inhibitors; 1,600 compounds, 63% hits; AID 720534; note: % is set by controls: 0 for no effect and ±100 for the full control effect; nearly all actives have a fitted effect of over 65% in size
HepG2 tox-2 – HepG2 cytotoxicity, TGF-b inhibitor counterscreen | Potency, µM (series often up to 46.1 µM), without a hit: top-dose activity, negative = cytotoxicity, usual class: inhibitors | AID 720535 | HepG2 CAGA-GFP viability, ATP luminescence, 18 h; cells stimulated with TGF-beta, 500 pg/mL | 1,600 compounds, 27% hits | shares compounds with TGFb inhibitor; note: % is set by controls: 0 for no effect and ±100 for the full control effect; nearly all actives have a fitted effect of over 70% in size
TGFb CCL64 inh – blocks TGF-b signaling in CCL64 reporter cells; shares compounds with TGFb inhibitor; Potency, µM (top dose mostly 46.1 µM), inactives show at the highest dose activity, negative = inhibition, usual class: inhibitors; 1,600 compounds, 41% hits; AID 720536; CCL64 CAGA-GFP reporter, TGF-b stimulated, GFP fluorescence, 18 h; note: nearly all actives have a fitted effect of over 65% in size
COP TGFb inh – validation of TGF-b inhibitors in HepG2 COP promoter reporter. shares compounds with TGFb inhibitor. HepG2 COP-GFP TGF-b reporter, GFP fluorescence, 18 h; cells stimulated by added recombinant TGF-beta. Potency, µM (top dose mostly 46.1 µM), for the others: at the top dose activity, negative = inhibition, most hits filed as inhibitors. 1,600 compounds, 3% hits. AID 720537; note: nearly all actives have a fitted effect of over 70% in size
The depositor's hits bear a star. Calls come from the whole dose curve; as a rule, active = well fitted curve in the direction sought with a large enough effect; inconclusive = small, poorly fitted or top-dose-only effect, or another doubt; inactive = no such curve, though single readings can be large; an effect the other way counts as inactive or inconclusive. Potency is the fitted concentration of half-maximal effect.

Screening O=C(Nc1ccccc1)N1CCCN(Cc2ccccc2F)C1 returned VP16 counter -3%, HepG2 tox-1 1%, TGFb inhibitor 9%, S2 tox inconclusive, ATXN2 expr inh 0% and RORgamma inh -4%.
For Cc1ccc2nc(/C(C#N)=C\c3ccc([N+](=O)[O-])o3)[nH]c2c1 the results were VP16 counter 3.2µM*, HepG2 tox-1 5µM*, TGFb inhibitor inconclusive, ATXN2 expr inh 5.6µM*, RORgamma inh 5.6µM*, TGFb CAGA inh 16µM*, HepG2 tox-2 6.5µM*, TGFb CCL64 inh 4.6µM* and COP TGFb inh 5%.
Screening O=C(Cn1cnc2onc(-c3ccc(F)cc3)c2c1=O)Nc1ccc(F)c(Cl)c1 returned HepG2 tox-1 -26%, TGFb inhibitor 0%, S2 tox inactive and ATXN2 expr inh 9%.
For CC(C)CCc1noc(CN(C)CCC2CCOCC2)n1 the results were VP16 counter -11%, HepG2 tox-1 -1%, TGFb inhibitor 0%, S2 tox inactive, ATXN2 expr inh 5% and RORgamma inh 10%.
For Cc1ccc(-c2ccc3c(c2)O[C@H](CN(C)C(=O)Nc2ccc(C(F)(F)F)cc2)[C@H](C)CN([C@H](C)CO)S3(=O)=O)cc1 the results were HepG2 tox-1 -14%, TGFb inhibitor 22µM*, S2 tox inconclusive, ATXN2 expr inh 0%, TGFb CAGA inh 18µM*, HepG2 tox-2 inconclusive, TGFb CCL64 inh inconclusive and COP TGFb inh 47%.
For CCOC(=O)c1ccc(NC(=O)Cn2cc(C(=O)c3ccc(Cl)cc3)c(=O)c3ccc(C)nc32)cc1 the results were HepG2 tox-1 -24%, TGFb inhibitor 134%, S2 tox inactive and ATXN2 expr inh -2%.
CCOC(=O)C1=C(CS(=O)(=O)c2ccc(F)cc2)NC(=O)NC1c1ccc(OCC)c(OC)c1 (configuration not stated) was read as HepG2 tox-1 -3%, TGFb inhibitor inconclusive, S2 tox inconclusive and ATXN2 expr inh -13%.
For COc1cccc(-c2cnc3c(NC=O)cc(-c4ccc(S(C)(=O)=O)cc4)cn23)c1 the results were HepG2 tox-1 -3%, TGFb inhibitor 1.8µM*, S2 tox inactive, ATXN2 expr inh -21%, TGFb CAGA inh 4.6µM*, HepG2 tox-2 -30%, TGFb CCL64 inh 2.1µM* and COP TGFb inh 31%.

Compound activity from PubChem BioAssay.
